Mtb hypoxia rep: PubChem AID 1159583 | fluorescence inhibition, % (concentration not given with the values) | M. tuberculosis hypoxia-regulated fluorescent reporter, fluorescence | actives 0.1% (n = 300,000); in the data active means fluorescence inhibition mostly above about 23%, no sharp cut-off; inactive means mostly below about 17%
RecA splice inh: Mtb RecA intein splicing inhibitors, primary screen, biochemical, fluorescence, HTS; inhibition, % (test concentration not listed); AID 2221, 2009; Protein RecA (Mycobacterium tuberculosis (strain ATCC 25618 / H37Rv)), P9WHJ3; cell-free RecA intein splicing; actives 0.75% (n = 290,000); in the data active means inhibition above about 30%
PrP UTR inh: inhibition of PrP 5' UTR reporter expression | cell-based PrP 5' UTR mRNA reporter, plate reader | inhibition, % (no concentration beside the values) | AID 488862, 2010 | actives 0.35% (n = 340,000); in the data active means inhibition above about 52%
BJeLR viability: MLPCN primary cell-based screen for lethality selective to Ras in HRASV12 cells | inhibition, % (no concentration beside the values) | AID 1554, 2009 | actives 0.17% (n = 300,000) | BJeLR (HRASV12) viability, CellTiter-Glo ATP luminescence, 48 h; in the data active means inhibition above about 50%
PrPC surface inh: inhibitors of human cell surface prion protein PrPC, primary screen, cell-based, TR-FRET; TR-FRET read-out; inhibition, % at 13.8 µM; actives 0.43% (n = 370,000); AID 720596, 2013; in the data active means inhibition above about 24%
SARS 3CLpro inh: SARS-CoV 3CLpro protease inhibitors, primary screen, biochemical, quenched FRET | Replicase polyprotein 1ab (Severe acute respiratory syndrome coronavirus), P0C6X7 | recombinant SARS-CoV 3CLpro, quenched FRET peptide cleavage | inhibition, % at 6 µM | actives 0.14% (n = 290,000); in the data active means inhibition above about 12%
PrPC TRFRET cf: confirmation of inhibitors of cell surface human prion protein, confirmation, cell-based, TR-FRET | AID 743200, 2013 | shares compounds with PrPC surface inh | actives 65% (n = 1,500) | inhibition, % at 13.8 µM | cell surface PrPC level; in the data active means inhibition above about 25%
LD9 tox: cytotoxicity in LD9 cells, cytotoxicity control for cell surface PrPc inhibitor project, cell-based, luminescence, high throughput; AID 743201, 2013; inhibition, % at 13.8 µM; shares compounds with PrPC surface inh; luminescence viability; actives 29% (n = 1,500); in the data active means inhibition above about 9.5%
Each line names hits and unclear results; the compound was inactive in the other large screens (follow-up assays come after a bar, where shown). Hits are enriched below; roughly 1.4% of the tested compounds scored in any of these assays.

CCCC(=O)NC(c1ccccc1Cl)c1ccc2cccnc2c1O (stereo not given)	PrPC surface inh 27 (no result: Mtb hypoxia rep, RecA splice inh) | PrPC TRFRET cf 28 | LD9 tox 34
C#CCn1cc(/C=N/Nc2nc3ccccc3[nH]2)c2ccccc21	PrPC surface inh 36 (no result: Mtb hypoxia rep) | PrPC TRFRET cf inactive | LD9 tox 19
COc1cc(C=NNc2nc(N3CCCCC3)nc(N3CCCCC3)n2)ccc1OC(=O)c1ccco1	none (no result: RecA splice inh, PrP UTR inh, BJeLR viability, PrPC surface inh, SARS 3CLpro inh)
O=C(O)CC(CC(=O)Nc1ccc(-n2ccc(C(F)(F)F)n2)cc1)c1ccccc1 (stereo not given)	none
CCC1(C)Cc2ccccc2-c2[nH]c(=S)[nH]c(=O)c21 (stereo not given)	PrPC surface inh 89.8 | PrPC TRFRET cf 120.1 | LD9 tox inactive
CCOc1ccccc1C(=O)Nc1ccc2nc(C)[nH]c(=O)c2c1	PrPC surface inh 26 (no result: Mtb hypoxia rep, RecA splice inh, PrP UTR inh, BJeLR viability, SARS 3CLpro inh) | PrPC TRFRET cf inactive | LD9 tox inactive
C#CCNC(=O)C1=CC(c2ccc(C#C)cc2)CC(OCc2ccc(CO)cc2)O1 (stereo not given)	none (no result: RecA splice inh, PrP UTR inh, BJeLR viability, PrPC surface inh, SARS 3CLpro inh)
CC(=NN1CCN(c2ccccc2)CC1)c1ccncc1	none (no result: RecA splice inh, PrP UTR inh, BJeLR viability, PrPC surface inh, SARS 3CLpro inh)
Cc1ccc(Nc2nc(NCc3ccco3)c3ccccc3n2)cc1	PrPC surface inh 35 | PrPC TRFRET cf 43 | LD9 tox 24
Cc1cccc2nc(-c3ccco3)c(Nc3ccccc3)n12	none
COc1ccc(C(=O)NCc2ccc3c(c2)cc(C)n3C)cc1OC	PrPC surface inh 45 | PrPC TRFRET cf inactive | LD9 tox inactive
CN(C)S(=O)(=O)c1ccc(N2CCCC2)c(C(=O)Nc2nc3ccccc3s2)c1	PrPC surface inh 61 | PrPC TRFRET cf 61 | LD9 tox inactive
Cn1c(SCC(=O)NN=Cc2ccc(O)c(O)c2)nc2ccccc21	none (no result: RecA splice inh, PrP UTR inh, BJeLR viability, PrPC surface inh, SARS 3CLpro inh)
O=C1NC(Cc2ccccc2)COC(=O)C(Cc2ccc(F)cc2)CCC=CCC1CC(=O)N(CCO)Cc1ccccc1 (stereo not given)	none (no result: RecA splice inh, PrP UTR inh, BJeLR viability, PrPC surface inh, SARS 3CLpro inh)
Cc1cc2cc(CNC(=O)c3ccc(S(=O)(=O)N4CCCC4)cc3)ccc2n1C	PrPC surface inh 37.3 | PrPC TRFRET cf 67.5 | LD9 tox inactive
O=C(N/C(=C\c1ccc([N+](=O)[O-])cc1)C(=O)N1CCCCC1)c1ccccc1	none (no result: Mtb hypoxia rep)
CCCc1ccc(OCc2ccc(C(=O)NN=Cc3cccnc3)o2)cc1	none (no result: RecA splice inh, PrP UTR inh, BJeLR viability, PrPC surface inh, SARS 3CLpro inh)
C=CCOc1ccc(CNc2ccc3[nH]c(=O)[nH]c3c2)cc1OC	none (no result: RecA splice inh, BJeLR viability)
CCSc1nc(N)c2c3c(sc2n1)CCC3	PrPC surface inh 25 (not shown: Mtb hypoxia rep) | PrPC TRFRET cf 39 | LD9 tox inactive
CCCCn1c(SCC(=O)NCc2ccco2)nc2ccccc2c1=O	none
Cn1nccc1C(=O)NN=Cc1ccccc1[N+](=O)[O-]	none (no result: RecA splice inh, PrP UTR inh, BJeLR viability, PrPC surface inh, SARS 3CLpro inh)
COc1cccc(N2CCN(c3nc(-c4ccccc4C)cc(=O)[nH]3)CC2)c1	PrPC surface inh 31 | PrPC TRFRET cf 33 | LD9 tox 14
C=C1CC2(CC(c3ccccc3)OC(c3ccccc3)C2)OC1=O (stereo not given)	PrPC surface inh 49 (no result: Mtb hypoxia rep, RecA splice inh, BJeLR viability, SARS 3CLpro inh) | PrPC TRFRET cf inactive | LD9 tox 70
Cc1cc(C(=O)CSc2nc3ccccc3[nH]2)c(C)n1CC1CCCO1 (stereo not given)	PrPC surface inh 44 | PrPC TRFRET cf 34 | LD9 tox 38
CN(C(=O)COc1ccccc1C(=O)NCCOc1ccccc1)c1ccccc1	PrPC surface inh 79.6 | PrPC TRFRET cf 82.7 | LD9 tox 94.9
O=S(=O)(Nc1ccc(Cc2ccncc2)cc1)c1ccc(Cl)cc1	PrPC surface inh 40 | PrPC TRFRET cf 38 | LD9 tox inactive
COc1ccc(OCC(=O)NN=C(C)CC(=O)Nc2cccc([N+](=O)[O-])c2)cc1	none (no result: RecA splice inh, PrP UTR inh, BJeLR viability, PrPC surface inh, SARS 3CLpro inh)
CC1CCC(C)(NS(=O)(=O)OCC(Cl)(Cl)Cl)CC1 (stereo not given)	none
COc1ccc(C=NNC(=O)c2ccc(Cl)cc2)cc1Cn1cc(Cl)cn1	none (no result: RecA splice inh, PrP UTR inh, BJeLR viability, PrPC surface inh, SARS 3CLpro inh)

Source: PubChem (several laboratories)
